Calls of active or inactive are those of the source.
Assays:
[1] = tested on: Plasmodium falciparum Sir2 (PF13_0152, Sir2A); assay: pfSir2 binders on small-molecule microarrays, primary screen, biochemical, small-molecule microarray, 635 nm fluorescence (AID 1098); conditions: small-molecule microarray binding, fluorescence 635 nm; higher = more signal;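 note: score merges spot fluorescence intensity with its signal-to-noise ratio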
[2] = small-molecule microarray binders of probe aDKK1, primary screen, biochemical, biotinylated probe, 635/667 nm fluorescence (AID 1099); conditions: higher = more signal;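 note: score merges 667nm spot fluorescence with signal to noise across triplicate slides; reference of the scale not given here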
[3] = small-molecule microarray binders of probe aCHRDL2, primary screen, biochemical, biotinylated probe, 635/667 nm fluorescence (AID 1100); conditions: higher = more signal
[4] = splicing luciferase reporter signal modulators, primary screen, spliceosome inhibition project, cell-based, HEK293, splice +/- reporter (AID 1101); conditions: luminescence, 24 h, higher = more signal, called active from +8 up or from −8 down;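 note: HEK293 cells carrying a splicing-competent luciferase reporter gene; test concentration not given here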
[5] = molecular target: Fibroblast growth factor 10 (Homo sapiens) (UniProt O15520); assay: FGF10 binders on small-molecule microarrays, primary screen, biochemical, small-molecule microarray, 635 nm fluorescence (AID 1102); conditions: FGF10 binding, fluorescence 635 nm, higher = more signal
[6] = tested on: glycogen synthase kinase-3 (GSK3A per assay name; protocol says GSK3B); assay: GSK3 binders on small-molecule microarrays, primary screen, biochemical, small-molecule microarray, 635 nm fluorescence, GSK3A (AID 1103); conditions: small-molecule microarray binding, fluorescence 635 nm; higher = more signal; note: the record names both GSK3A and GSK3B
[7] = molecular target: Epidermal growth factor receptor (Homo sapiens) (UniProt P00533); assay: EGFR binders on small-molecule microarrays, primary screen, biochemical, small-molecule microarray, 635 nm fluorescence (AID 1104); conditions: EGFR binding, higher = more signal;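 note: score merges 667 nm emission intensity with spot signal to noise over triplicate slides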
[8] = molecular target: Follistatin-related protein 3 (Homo sapiens) (UniProt O95633); assay: FSTL3 binders on small-molecule microarrays, primary screen, biochemical, small-molecule microarray, 635 nm fluorescence (AID 1105); conditions: FSTL3 binding, higher = more signal;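 note: score merges emission near 667 nm and signal to noise per printed spot across three slides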
[9] = molecular target: Dickkopf-related protein 1 (Homo sapiens) (UniProt O94907); assay: DKK1 binders on small-molecule microarrays, primary screen, biochemical, small-molecule microarray, 635 nm fluorescence scan (AID 1106); conditions: DKK1 binding, higher = more signal;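 note: score merges emission near 667 nm with signal to noise over three replicate slides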
[10] = tested on: Inhibin beta A chain (activin A); assay: INHBA (activin A) binders on microarrays, primary screen, biochemical, small-molecule microarray, 635 nm fluorescence scan (AID 1107); conditions: small-molecule microarray binding, higher = more signal;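 note: mouse activin A protein probed at 4.33 µg/mL on printed slides; score merges bound-protein fluorescence near 667 nm with spot signal-to-noise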

Sequence of Fibroblast growth factor 10 (Homo sapiens) (O15520 whole entry, looked up): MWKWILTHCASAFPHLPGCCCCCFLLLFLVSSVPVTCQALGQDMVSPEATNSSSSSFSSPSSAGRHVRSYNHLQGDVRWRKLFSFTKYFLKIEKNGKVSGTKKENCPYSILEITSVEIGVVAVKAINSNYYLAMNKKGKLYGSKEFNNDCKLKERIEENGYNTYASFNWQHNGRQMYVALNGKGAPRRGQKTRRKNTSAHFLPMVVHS
Sequence of Follistatin-related protein 3 (Homo sapiens) (O95633 whole entry, looked up): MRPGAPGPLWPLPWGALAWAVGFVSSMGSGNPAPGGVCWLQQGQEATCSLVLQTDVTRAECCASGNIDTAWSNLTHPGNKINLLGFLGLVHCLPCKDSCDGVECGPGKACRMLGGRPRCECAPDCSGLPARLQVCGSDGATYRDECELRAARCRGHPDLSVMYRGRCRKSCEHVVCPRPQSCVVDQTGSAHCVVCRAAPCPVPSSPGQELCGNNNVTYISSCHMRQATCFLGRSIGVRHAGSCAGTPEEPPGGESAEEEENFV
Sequence of Epidermal growth factor receptor (Homo sapiens) (P00533 whole entry, looked up): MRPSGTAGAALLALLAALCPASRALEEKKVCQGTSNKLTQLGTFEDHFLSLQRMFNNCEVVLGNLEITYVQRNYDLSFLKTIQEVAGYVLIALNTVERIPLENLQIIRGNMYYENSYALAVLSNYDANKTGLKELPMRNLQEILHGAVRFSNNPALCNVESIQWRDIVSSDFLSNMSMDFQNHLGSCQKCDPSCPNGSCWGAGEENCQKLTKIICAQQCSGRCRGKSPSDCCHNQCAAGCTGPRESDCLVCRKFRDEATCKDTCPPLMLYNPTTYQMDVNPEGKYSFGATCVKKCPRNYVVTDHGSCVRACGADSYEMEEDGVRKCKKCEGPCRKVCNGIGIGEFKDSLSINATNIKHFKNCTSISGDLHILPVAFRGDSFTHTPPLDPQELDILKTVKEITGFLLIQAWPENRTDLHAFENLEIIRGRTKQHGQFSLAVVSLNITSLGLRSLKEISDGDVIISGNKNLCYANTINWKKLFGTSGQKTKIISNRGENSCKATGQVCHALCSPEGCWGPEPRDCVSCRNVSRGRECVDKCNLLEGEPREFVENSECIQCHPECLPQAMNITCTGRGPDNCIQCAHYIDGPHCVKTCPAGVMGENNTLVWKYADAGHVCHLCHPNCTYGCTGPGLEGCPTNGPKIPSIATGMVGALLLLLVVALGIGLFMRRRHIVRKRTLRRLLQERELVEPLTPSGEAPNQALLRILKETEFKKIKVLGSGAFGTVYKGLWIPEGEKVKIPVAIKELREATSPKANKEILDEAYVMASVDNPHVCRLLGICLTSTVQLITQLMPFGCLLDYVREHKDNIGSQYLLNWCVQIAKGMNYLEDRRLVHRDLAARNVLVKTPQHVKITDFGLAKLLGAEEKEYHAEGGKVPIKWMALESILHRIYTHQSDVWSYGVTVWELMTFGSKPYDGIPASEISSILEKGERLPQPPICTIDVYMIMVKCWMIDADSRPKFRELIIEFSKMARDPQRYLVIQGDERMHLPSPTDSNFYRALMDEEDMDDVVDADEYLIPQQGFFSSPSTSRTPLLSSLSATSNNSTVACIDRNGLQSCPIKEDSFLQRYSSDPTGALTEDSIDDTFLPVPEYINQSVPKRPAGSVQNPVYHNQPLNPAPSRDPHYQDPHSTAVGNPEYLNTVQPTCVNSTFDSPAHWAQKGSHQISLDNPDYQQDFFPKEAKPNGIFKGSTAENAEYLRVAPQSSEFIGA
Sequence of Dickkopf-related protein 1 (Homo sapiens) (O94907 whole entry, looked up): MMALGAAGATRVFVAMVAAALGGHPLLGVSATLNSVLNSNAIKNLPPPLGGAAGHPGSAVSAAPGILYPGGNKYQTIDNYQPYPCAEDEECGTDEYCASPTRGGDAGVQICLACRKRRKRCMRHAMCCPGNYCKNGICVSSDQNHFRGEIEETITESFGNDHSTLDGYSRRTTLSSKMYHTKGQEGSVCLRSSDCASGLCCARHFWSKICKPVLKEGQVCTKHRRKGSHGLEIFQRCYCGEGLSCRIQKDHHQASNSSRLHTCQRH

SMILES	composite z-score [1]	composite z-score [2]	composite z-score [3]	z-score [4]	composite z-score [5]	composite z-score [6]	composite z-score [7]	composite z-score [8]	composite z-score [9]	composite z-score [10]
CC(=O)n1cc(C(O)C2C=CC3C(=O)N(c4ccccc4)C(=O)C3N2Nc2ccc(C#N)cc2)c2ccccc21 (stereo not given)	0.696	0.415	1.07	0.888 (inactive)	0.879	0.186	-0.105	0.0519	-0.817	0.854
COC(=O)c1nc2oc1CC[C@@H](CO)NC(=O)N(C)Cc1cn(nn1)C[C@H](Cc1ccccc1)NC2=O	0.68	-0.268	0.269	-0.275 (inactive)	0.133	-0.587	-0.647	-0.221	-0.4	0.697
CC(c1ccccc1)C(O)C1C=CC2C(=O)N(c3ccccc3)C(=O)C2N1Nc1ccccc1F (stereo not given)	0.308	0.535	1.09	-1.02 (inactive)	0.356	0.214	-0.0346	0.683	-0.526	0.913
O=C1OCC=C[C@H]2OC34C=CCN(CCN5CCOCC5)C(=O)[C@H]3N(CCCCCCO)C(=O)[C@@H]4[C@@H]12 (stereo not given in full)	1.18	-0.148	0.251	0.364 (inactive)	-0.231	-0.162	-0.0057	0.376	0.0105	1.35
CCCCN1CC=CC23O[C@@H]4C=CCCOC(=O)C4[C@H]2C(=O)N(CCCO)[C@@H]3C1=O (stereo not given in full)	-1.07	-0.132	-0.114	-1.21 (inactive)	-0.649	-1.12	-0.597	-0.739	-0.0604	0.824
O=C1c2ccccc2[C@@]2(Cc3ccccc3N(Cc3ccccc3)C2=O)[C@H](c2ccc(CO)cc2)N1Cc1ccccc1C(F)(F)F	1.1	0.0463	0.847	0.0517 (inactive)	-0.665	-0.866	-1.09	-0.71	-1.38	0.581
CCN(CC)c1ccc(N2CC=CC34O[C@@H]5C=CCCOC(=O)C5[C@H]3C(=O)N(CCCO)[C@@H]4C2=O)cc1 (stereo not given in full)	-1.99	-0.404	-0.373	-0.542 (inactive)	-0.344	-0.0608	-0.365	-0.0243	-0.174	1.5
CCCC[C@H]1OB(O)C[C@H]2C1=C(COc1ccccc1)C[C@H]1C(=O)N(Cc3ccccc3)C(=O)[C@H]12	0.412	-0.154	-0.283	-0.788 (inactive)	0.509	0.103	-0.248	0.581	0.193	0.78
CC(C)OC(=O)C1=CCC(c2cccc(Cl)c2)O1 (stereo not given)	1.58	-0.306	0.461	-2.49 (inactive)	-1.34	-0.33	-1.71	-0.715	-2.24	-1.41
CCCC[C@@H]1C[C@H]1[C@@H](NC(=O)c1ccccc1)c1ccc(-c2ccccc2)cc1	-0.616	-0.0102	0.754	-3.53 (inactive)	0.0096	-0.372	0.0518	0.12	0.228	0.715
COc1ccc([Si](C)(C)[C@H]2[C@H](CC(=O)N3CCC[C@H]3CO)O[C@@]3(C(=O)N(Cc4cccc(N5CCC5=O)c4)c4ccccc43)[C@@H]2C)cc1	1.11	-0.0732	-0.222	0.566 (inactive)	1.4	1.27	0.993	1.45	0.672	0.728
O=C1O[C@H](c2ccccc2)[C@H](c2ccccc2)N2[C@H]1[C@@H](C(=O)N1CCCCCCC1)[C@]1(C(=O)Nc3ccc(C#CC4=CCCCC4)cc31)[C@H]2c1ccc(O)cc1	2.14	3.14	1.72	-0.944 (inactive)	1.67	1.5	2.04	1.69	2.71	2.04
CN(C)CCCC[C@@H]1NC(=O)[C@@H]2C[C@H](C(=O)NCc3ccc(F)cc3)[C@H](c3cccc(OCCO)c3)N2C1=O	1.17	0.0666	0.0708	-0.815 (inactive)	1.36	0.833	0.267	1.17	0.314	-0.218
C=CCN1C(=O)[C@]2(COC(c3ccc(OCCCO)cc3)=N2)Cc2ccccc21	1.31	0.16	0.946	-0.556 (inactive)	0.261	0.678	0.145	0.232	-0.169	1.13
CC(C)[Si]1(C(C)C)O[C@@H](c2ccccc2)c2cc(-c3ccc(-c4ccc(Cl)c(Cl)c4)o3)nc(CCc3ccccc3)c21	-0.708	0.147	0.731	0.428 (inactive)	-0.707	-0.345	-0.844	-1.54	-1.25	0.949
C=C[C@H](C)[C@H](O)c1ccc(OCCO)cc1	0.771	-0.564	0.883	-0.961 (inactive)	-0.772	-1.21	-1.58	-0.607	-1.97	-2.79
CC(C)(C)OC(=O)CC[C@@]1(C(=O)N2CCOCC2)N=C(c2ccc(OCCCO)cc2)O[C@@H]1c1ccccc1N=[N+]=[N-]	1.3	0.981	1.04	-1.07 (inactive)	1.33	0.451	0.295	1.13	0.458	1.03

SMILES	composite z-score [1]	composite z-score [2]	composite z-score [3]	z-score [4]	composite z-score [5]	composite z-score [6]	composite z-score [7]	composite z-score [8]	composite z-score [9]	composite z-score [10]
C#C[C@H](O[Si](C#CCCCCCC)(C(C)C)C(C)C)c1ccccc1	-0.369	-0.109	-0.132	-0.22 (inactive)	-0.0831	0.173	-0.33	-0.215	-0.169	0.168
COc1ccc(C#Cc2ccc3c(c2)[C@]2(C(=O)N3)[C@H](c3ccc(OCCO)cc3)N3[C@H](c4ccccc4)[C@H](c4ccccc4)OC(=O)[C@H]3[C@@H]2C(=O)Nc2nc3ccccc3s2)cc1	1.29	0.771	0.72	3.63 (inactive)	1.3	1.29	0.655	1.38	0.618	0.331
COc1ccc(CCNC(=O)[C@@]2(C)c3ccccc3C(=O)N(Cc3ccccc3)[C@H]2c2ccc(CO)cc2)cc1	1.49	0.28	0.376	-0.278 (inactive)	1.26	0.707	0.433	1.43	0.548	0.684
C=CCN1Cc2ccccc2C[C@@]2(COC(c3ccc(OCCCO)cc3)=N2)C1=O	1.03	1.02	1.15	-1.13 (inactive)	0.489	0.597	0.437	0.68	0.644	1.59
CC(c1ccccc1)C(O)C1C=CC2C(=O)N(Cc3ccccc3)C(=O)C2N1n1cnnc1 (stereo not given)	0.424	0.492	0.675	-0.605 (inactive)	0.691	0.29	0.153	0.369	-0.174	0.813
O=[N+]([O-])c1ccc(C[n+]2ccc(CCCO)cc2)o1	0.513	0.762	0.805	0.115 (inactive)	1.54	0.634	0.396	1.13	1.08	0.918
CS(=O)(=O)CCOC(=O)C1=CC(c2ccc(CO)cc2)=CC(c2cccs2)N(Cc2cccc(OC(F)(F)F)c2)C=C1C(=O)OCCS(C)(=O)=O (stereo not given)	0.472	0.15	0.211	-0.164 (inactive)	1.02	0.88	0.084	0.919	0.353	1.33
CN(C)CCCN1C(=O)[C@@]2(c3ccc([N+](=O)[O-])cc3)CC(=O)N(C3CCCCC3)[C@@H]2c2ccc(CO)cc21	-0.34	-0.0972	0.196	-0.447 (inactive)	0.835	-0.808	0.108	-0.0207	-0.162	0.731
C/C=C/[C@H](CCn1cc([C@H](O)c2ccccc2)nn1)[Si](C)(C)c1ccc(OC)cc1	0.0765	-0.49	0.503	0.264 (inactive)	-0.607	-0.855	-1.52	-1.72	-0.338	-0.343
[N-]=[N+]=NCc1ccccc1[C@H]1OC(c2ccc(OCCCO)cc2)=N[C@@]1(Cc1ccccc1)C(=O)NCC(O)CO (stereo not given in full)	1.27	0.847	1.21	-0.807 (inactive)	0.782	1.27	-0.187	-0.751	-0.651	0.33
COCCOC(=O)N1C(=O)[C@@]2(c3cc(C#CCCO)ccc31)[C@H](C(=O)NC[C@H](O)c1ccccc1)[C@H]1C(=O)O[C@H](c3ccccc3)[C@H](c3ccccc3)N1[C@@H]2c1ccc(OCCO)cc1	1.24	0.112	0.169	-1.33 (inactive)	0.901	1.3	0.887	1.26	0.512	0.585
COCCOC(=O)N1C(=O)[C@@]2(c3cc(C#CC4=CCCCC4)ccc31)[C@H](C(=O)N1CCN(c3ncccn3)CC1)[C@H]1C(=O)O[C@H](c3ccccc3)[C@H](c3ccccc3)N1[C@@H]2c1ccc(OCCO)cc1	-0.424	0.282	0.298	-0.902 (inactive)	1.3	1.18	0.959	1.37	0.994	1.26
COCCCNC(=O)[C@@]1(Cc2ccccc2I)c2ccccc2C(=O)N(Cc2ccccc2)[C@H]1c1ccc(CO)cc1	-0.67	-0.113	0.394	-0.356 (inactive)	-1.25	-1.43	-2.16	-1.56	-1.41	-1.59
C=CCOC(=O)[C@H]1[C@@H]2C(=O)O[C@@H](c3ccccc3)[C@@H](c3ccccc3)N2[C@@H](c2ccc(OCCOC(=O)[C@H]3C[C@H]4C(=O)N[C@@H](CCCC[N+](C)(C)C)C(=O)N4[C@H]3c3ccc(O)cc3)cc2)[C@]12C(=O)Nc1ccccc12	1.63	-0.194	-0.135	-1.08 (inactive)	0.507	-0.112	-0.229	0.563	0.387	-0.196
Cc1ccc(S[C@]2(C(=O)NCC(C)C)CC(=O)N(Cc3ccccc3)[C@@H]2c2ccc(CO)cc2)cc1	0.959	-0.0941	1.09	0.00364 (inactive)	-0.514	-0.919	-1.14	-0.979	-1.06	-0.417
CO[C@H]1O[C@H](CO)[C@@H](OC(=O)Nc2ccc(C(F)(F)F)cc2)[C@H](OC(=O)Nc2ccccc2)[C@@H]1OC(=O)Nc1ccccc1	1.02	-0.442	0.144	-0.577 (inactive)	1.07	1.23	0.74	0.743	0.295	0.378
